Screens (PubChem)
GPR151 activ: activators of human GPR151; activation, % at 11.2 µM; hit rate 1% among 650,000; AID 1508602; PathHunter beta-arrestin GPR151 cells, luminescence; Q8TDV0; in the data active = activation above about 4.9%;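 note: 0% = median of compound wells and 100% = cells with positive control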
FBW7 act: activators of human E3 ligase FBW7; Q969H0; AlphaScreen FBW7–phospho-cyclin E peptide binding, activator screen; normalized activity (activation), % at 26.1 µM; hit rate 0.13% among 650,000; in the data active = normalized activity above about 1.9%;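 note: purified mutant Fbw7 with reduced substrate affinity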
MITF primary: inhibitors of human MITF. inhibition, % at 2.6 µM. AlphaScreen MITF homodimerization, bead proximity signal. hit rate 0.91% among 650,000. O75030. AID 1259374; in the data active = inhibition above about 50%;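 note: 0% = vehicle wells with protein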
TEAD-YAP inh: TEAD-YAP interaction inhibition | HEK-TIYL cells, TEAD-Gal4/YAP UAS-luciferase luminescence | inhibition, % at 9.12 µM | hit rate 1.4% among 640,000; in the data active = inhibition above about 32%;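 note: 0% = median of test compound wells and 100% = reference inhibitor wells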
GPR151 confirm: human GPR151 activation, confirmation screen | shares compounds with GPR151 activ | GPR151 PathHunter beta-arrestin cells, luminescence, 90 min; % of EA-reagent control over plate median | activation, % at 11.2 µM | 6,700 tested, under 10 active | AID 1508609;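 active = mean percent activation across replicates above the confirmation screen cutoff of 4.91%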
GPR119 ag: GPR119 activation, counter-screen for GPR151 activators | shares compounds with GPR151 activ | GPR119 PathHunter beta-arrestin cells, luminescence, 90 min; 0 = compound-well median, 100 = enzyme-acceptor control | activation, % at 11.2 µM | hit rate 0.3% among 6,700 | AID 1508611;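 active = mean percent activation in the counterscreen above 29.09%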;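 note: counterscreen on off-target GPR119 to flag nonselective hits from the GPR151 activator screen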
Target sequence (Q8TDV5 whole entry, looked up): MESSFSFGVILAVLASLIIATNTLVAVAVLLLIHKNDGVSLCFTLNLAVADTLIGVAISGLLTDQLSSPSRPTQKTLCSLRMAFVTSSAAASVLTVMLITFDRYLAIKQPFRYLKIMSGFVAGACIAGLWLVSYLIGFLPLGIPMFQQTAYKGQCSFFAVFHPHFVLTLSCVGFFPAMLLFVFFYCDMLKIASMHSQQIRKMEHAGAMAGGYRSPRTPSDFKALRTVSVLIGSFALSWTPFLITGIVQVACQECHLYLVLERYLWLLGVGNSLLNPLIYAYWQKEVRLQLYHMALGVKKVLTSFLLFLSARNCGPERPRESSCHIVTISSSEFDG
* = called active by the depositor. Rows were chosen to be rich in hits. Some 3.4% of all compounds tested hit in one or more screens of this group.

Screening Cn1c(NN)nc2sc3c(c2c1=O)CCC(C(C)(C)C)C3 (centres undefined) returned GPR151 activ -0.2, FBW7 act 0.2, MITF primary 11.5 and TEAD-YAP inh 8.2.
CC[C@]1(O)C[C@H]2CN(CCc3c([nH]c4ccccc34)[C@@](C(=O)OC)(c3cc4c(cc3OC)N(C)[C@H]3[C@@](O)(C(=O)OC)[C@H](C(=O)OC)[C@]5(CC)C=CCN6CC[C@]43[C@@H]65)C2)C1 was read as GPR151 activ 0.2, FBW7 act 0.1 and MITF primary 19.5.
Screening O=C(NCC1C2CC3CC(C2)CC1C3)c1ccc(CN2CCC[C@H]2CO)[nH]c1=O (some centres undefined) returned GPR151 activ -0.4, FBW7 act 0.1, MITF primary -9.5 and TEAD-YAP inh -2.7.
For COCCNc1oc(-c2ccccc2)nc1S(=O)(=O)c1ccc(C)cc1 the results were GPR151 activ 6.1*, FBW7 act -0.1, MITF primary 2.4, TEAD-YAP inh -0.9, GPR151 confirm 0.1 and GPR119 ag 1.1.
For CC(=O)COc1cc2c(C)cc(=O)oc2cc1Cl the results were GPR151 activ 5.6*, FBW7 act -0.2, MITF primary -9.2, TEAD-YAP inh 6.8, GPR151 confirm 1.5 and GPR119 ag 11.8.
CCOC(=O)CN(Cc1ccc(F)cc1)S(=O)(=O)c1cccc(Cl)c1 was read as GPR151 activ -1.3, FBW7 act 0.1, MITF primary 4.3 and TEAD-YAP inh 13.5.
For CCOc1ccc(C2=C/C(=C/c3cccs3)C(=O)O2)cc1 the results were GPR151 activ 5.8*, FBW7 act -0.2, MITF primary 4.1, TEAD-YAP inh 0.7, GPR151 confirm -0.6 and GPR119 ag 12.3.
For COc1ccc(C2=NS(=O)(=O)N(C)C(C(=O)N(C)C3CCCCC3)=C2)cc1 the results were GPR151 activ 11.2*, FBW7 act -0.1, MITF primary -9.4, TEAD-YAP inh 0.5, GPR151 confirm -0.8 and GPR119 ag -7.8.
For CC1CN(CC(=O)NCc2nc(-c3ccccc3)n[nH]2)Cc2ccccc2O1 (centres undefined) the results were GPR151 activ -0.1, FBW7 act -0.2, MITF primary 1.4 and TEAD-YAP inh 6.0.
For COc1ccc(CCNC(=O)CCc2nc3cccnc3n2-c2ccccc2)c(OC)c1 the results were GPR151 activ 5.1*, FBW7 act 0.0, MITF primary -0.9, TEAD-YAP inh 3.9, GPR151 confirm -0.4 and GPR119 ag 0.5.
Screening CN(C)C(=O)CN1CCN(c2nc3nonc3nc2N2CCCCCC2)CC1 returned GPR151 activ 4.9*, FBW7 act 0.0, MITF primary 8.3, TEAD-YAP inh 2.5, GPR151 confirm 0.2 and GPR119 ag 4.9.
For CCOC(=O)c1nc2cc3n(c(CC(C)C)c-2c1C)C(C)C(C)=C3C (centres undefined) the results were GPR151 activ 0.4, FBW7 act 0.1, MITF primary 2.2 and TEAD-YAP inh -1.1.
Screening COc1ccc(-c2cnc(NCCc3c[nH]c4ccccc34)nc2)cc1 returned GPR151 activ 5.2*, FBW7 act 0.1, MITF primary 0.0, TEAD-YAP inh -11.2, GPR151 confirm -0.2 and GPR119 ag -7.9.
CCC(Oc1ccccc1)c1nnc(NC(=O)Cc2ccccc2)s1 (centres undefined) was read as GPR151 activ 27.9*, FBW7 act 0.4, MITF primary 17.1, TEAD-YAP inh 3.6, GPR151 confirm -0.3 and GPR119 ag -10.6.
For O=S(=O)(CCOc1ccccc1)N1CCN(c2ncccn2)CC1 the results were GPR151 activ 6.2*, FBW7 act 0.0, MITF primary 1.3, TEAD-YAP inh 2.3, GPR151 confirm -0.4 and GPR119 ag -3.6.
Screening CC1CC(C)CN(C(=O)c2cn(C)c(=O)c3ccccc23)C1 (centres undefined) returned GPR151 activ -2.1, FBW7 act 0.1, MITF primary 5.6 and TEAD-YAP inh -7.3.
COc1ccc(CNCCN(C)C)cc1 was read as GPR151 activ -0.3, FBW7 act 0.5, MITF primary 1.9 and TEAD-YAP inh 0.4.
For O=C1Nc2ccccc2N(O)N1c1cccc(Br)c1 the results were GPR151 activ 7.7*, FBW7 act 0.3, MITF primary 5.7, TEAD-YAP inh -3.1, GPR151 confirm -0.3 and GPR119 ag 3.1.
